Screening data deposited in PubChem BioAssay by several laboratories.
A selection: hits, their analogues and other compounds. The true share with any hit is near 3.5%.
Myeloid diff MLP = compounds promoting myeloid differentiation. ER-HoxA9 myeloid progenitors, lysozyme-GFP differentiation, flow cytometry. 360,000 compounds, 1% hits. calls only at 10 µM;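 active = normalized GFP-positive differentiation at or above the plate's own cutoff, the solvent-only control mean plus 3 SD; inconclusive = no clear call, values can overlap the other calls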;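 note: cells exposed to compound for four days before flow analysis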
CHRM1 PAM = positive allosteric modulators of human M1 muscarinic receptor | P11229 | 360,000 compounds, 0.088% hits | AID 588819 | activation, % at 3 µM | CHO-K1 hM1, Fluo-8 calcium fluorescence, ACh EC20; 0% = ACh EC20, 100% = maximal ACh; in the data active = activation above about 19%, passing the limit was not always enough
Target sequence (P11229 whole entry, looked up): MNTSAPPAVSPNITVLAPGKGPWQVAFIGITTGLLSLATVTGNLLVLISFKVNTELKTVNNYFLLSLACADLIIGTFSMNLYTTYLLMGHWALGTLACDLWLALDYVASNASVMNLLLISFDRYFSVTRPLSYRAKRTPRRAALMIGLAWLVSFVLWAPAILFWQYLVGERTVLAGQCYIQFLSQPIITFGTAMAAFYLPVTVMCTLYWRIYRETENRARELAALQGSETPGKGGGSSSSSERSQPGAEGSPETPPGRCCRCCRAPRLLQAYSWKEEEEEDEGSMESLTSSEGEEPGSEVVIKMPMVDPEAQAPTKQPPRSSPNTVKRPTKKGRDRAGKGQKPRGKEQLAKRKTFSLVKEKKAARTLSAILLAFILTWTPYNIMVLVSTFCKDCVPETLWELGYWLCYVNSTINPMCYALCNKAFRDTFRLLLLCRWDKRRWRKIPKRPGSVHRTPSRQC
CHRM1 antagonist = antagonists of human M1 muscarinic receptor. CHO-K1 hM1, Fluo-8 calcium fluorescence, ACh EC80 antagonist. 360,000 compounds, 1.3% hits. inhibition, % at 3 µM. P11229;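 active = percent inhibition above its own plate's cutoff, namely the mean of that plate's compound wells plus 3 SD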;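 note: peak over basal fluorescence ratio during 140 s after agonist addition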
ATG4B inhibitor = ATG4B (human) cysteine protease inhibition; 340,000 compounds, 0.51% hits; AID 504462; inhibition, % at 8.33 µM; ATG4B cleavage of LC3-PLA2, NBD-HPC fluorescence, 1 h; Q9Y4P1; in the data active = inhibition above about 40%
M1 ag = agonists of human M1 muscarinic receptor; 360,000 compounds, 0.33% hits; CHO-K1 hM1, Fluo-8 calcium fluorescence, agonist mode; 0% DMSO, 100% acetylcholine EC100; activation, % at 3 µM; P11229; AID 588814;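 active = activation above the run's mean compound activation plus 3 SD, cut at about 16% in these data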;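 note: peak over basal fluorescence ratio within a 140 s kinetic read after compound addition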
SKN-1 block = inhibitors of C. elegans SKN-1. 360,000 compounds, 0.49% hits. AID 624304. C. elegans VP596 Pgst-4::GFP/RFP ratio, acrylamide-induced, 24 h. inhibition, % at 21.8 µM;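 active = interference check ratio from 0.5 to 1.5 plus GFP to RFP signal ratio inhibition reaching or exceeding a fixed threshold, cut at about 30% in these data, passing the limit was not always enough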
Of the large screens only hits and unclear results are named; the others gave an inactive call.

CC(C)(C)c1ccc(/C=N/OCC(=O)NCc2ccccc2)cc1	M1 ag 18
O=C1CCCN1CCCNCC(=O)N1c2ccccc2Sc2ccccc21	CHRM1 antagonist 77
C=CCC1(CC=C)CCCN1C(=O)c1cc(COc2ccc(C)nc2)on1	Myeloid diff MLP inconclusive, CHRM1 antagonist 55
COc1ccc(CCNC(=O)Nc2ccccc2[N+](=O)[O-])cc1	M1 ag 27
CSc1ccccc1OCc1cc(C(=O)N(C)Cc2cnccn2)no1	none
O=S(=O)(Nc1cccnc1)c1ccc(Br)c2ccccc12	none
COc1ccc(-c2ccc3c(N)c(C(=O)c4ccc(OC)c(OC)c4)sc3n2)cc1	none
CCOc1ccc(C(=O)NC2CC3CCCC(C2)N3Cc2ccccc2)cc1 (stereo not drawn)	CHRM1 antagonist 37.9
CCN(Cc1cnn(C)c1)C(=O)c1ccc(OC2CCN(S(=O)(=O)N(C)C)CC2)cc1	none
CCOc1ccc(NC(=O)CN(C)C(=O)C2CCCO2)cc1OCC (stereo not drawn)	none
CCCN(Cc1nnc(-c2cccs2)o1)C(=O)CN1C(=O)NC2(CCCCC2)C1=O	none
Cc1ccc(/C=N/NC(=O)NC23CC4CC(CC(C4)C2)C3)o1	none
O=S(=O)(NC(=NCc1ccccc1)c1ccccc1)c1ccc(Br)cc1	none
CCN(Cc1nc2ccccc2c(=O)[nH]1)Cc1nc2cc(OC)c(OC)cc2c(=O)[nH]1	none
COc1cc2oc3cc(C#Cc4ccc(N)cc4)ccc3c(=O)c2cc1OC	none
O=C(Nc1ccc([N+](=O)[O-])cc1)c1cc(Cl)sc1Cl	Myeloid diff MLP active
CCCCNC(=O)C[C@@H]1C[C@@]2(C(=O)OCC)CCCC=C2N(CCC2=CCCCC2)C1=O	none (no result: CHRM1 PAM, CHRM1 antagonist, ATG4B inhibitor, M1 ag)
CCCC(=O)NC1=C(Cl)C(=O)c2ccccc2C1=O	Myeloid diff MLP inconclusive
CC(C)c1ccccc1NC(=O)COC(=O)Cc1c[nH]c2ccccc12	none
CCOc1ccccc1OCCN1CCC(Cc2ccccc2)CC1	none
CN(C)CCCN(C(=O)/C=C/c1cccs1)c1nc2ccc(F)cc2s1	Myeloid diff MLP active
O=S(=O)(Nc1nc2ccccc2nc1N1CCc2ccccc2C1)c1ccc(Br)cc1	none
N#Cc1ccsc1NC(=O)CCc1ccccc1	none
Cc1ccc(S(=O)(=O)Nc2cccc(C(=O)NCC(c3ccco3)N(C)C)c2)cc1F (stereo not drawn)	CHRM1 antagonist 43.1
COc1cc2nc(C3CC3)n(NC(=O)c3ccc(Cl)cc3)c(=O)c2cc1OC	SKN-1 block 37
CCN(CC)c1ccc(C=C2SC(=S)NC2=O)cc1	Myeloid diff MLP active, CHRM1 antagonist 83, M1 ag 111
CN(C)CCCN(C(=O)c1ccc2c(c1)CCCC2)c1nc2ccc(Cl)cc2s1	Myeloid diff MLP active
COCCn1c(-c2ccc(-c3ccc([N+](=O)[O-])cc3Br)o2)nc2c1c(=O)[nH]c(=O)n2CC(C)C	Myeloid diff MLP active
Cn1c(=O)c(NCCc2ccccc2)c2c3c(cccc31)C(=O)c1ccccc1-2	Myeloid diff MLP active, CHRM1 antagonist 80.3, M1 ag 166.3
COc1ccc(OC)c(/C=N/NC(=O)CCN2CCN(C(c3ccccc3)c3ccccc3)CC2)c1	CHRM1 antagonist 48
FC(F)(F)c1cccc(Cc2noc(CN3C[C@@H]4CCC[C@H]3C4)n2)c1	none
CCc1ccc(OC2=NS(=O)(=O)c3ccccc32)cc1	none
Cc1cc(Br)c(OCc2ccc(C(=O)N/N=C/c3ccc[nH]3)cc2)c(Br)c1	Myeloid diff MLP inconclusive
CC(NC(=O)c1cc(COc2ccccc2)on1)c1nccs1 (stereo not drawn)	SKN-1 block 35
CCOC(=O)N1CCC(NC(=O)c2ccccc2C(=O)O)CC1	none
Cc1ccc(-c2nc(N/N=C/c3ccccc3[N+](=O)[O-])c3ccccc3n2)cc1	Myeloid diff MLP active
CC(C)N(CCNC(=O)C1CCCN(c2ncnc3c2nc2n3CCCCC2)C1)Cc1ccccc1 (stereo not drawn)	CHRM1 antagonist 38
COc1ccc(S(=O)(=O)Nc2ccc3c(c2)C(=O)N([C@@H](C)CO)C[C@H](C)[C@H](CN(C)CC2CC2)O3)cc1	none
O=C(CN1CCCCCC1)N1c2ccccc2Sc2ccccc21	CHRM1 antagonist 99
Cc1ccc(NC(=O)CN(C)C(=O)COC(=O)COc2cc(C)cc(C)c2)cc1	none (no result: ATG4B inhibitor)
CCN(CC)c1ccc(/C=C(/C#N)c2nc3ccc(C)cc3[nH]2)c(OC(C)C)c1	Myeloid diff MLP active, CHRM1 antagonist 52.3, M1 ag 30.5
CSc1ncccc1C(=O)OCC(=O)NC1CC1	none
COc1ccc(NC(=O)c2nc3nccc(C)n3n2)cc1S(=O)(=O)N1CCOCC1	none
COc1ccc(CCNC(=O)COC(=O)Cc2ccccc2[N+](=O)[O-])cc1	none
CC(=O)Nc1ccc(NC(=O)c2cccc(C(=O)OC(C)C)n2)cc1	none
O=c1c2ccccc2sc2ccc(NCCCN3CCOCC3)cc12	Myeloid diff MLP active
Cc1nc(SCc2ccccc2)[nH]c(=O)c1CC(=O)OCC(C)C	none
CN(C)S(=O)(=O)c1cccc(NC(=O)c2ccc(COc3ccccc3)cc2)c1	CHRM1 antagonist 38.6
COc1ccccc1CN1CCC(CNS(=O)(=O)c2cc(-c3cc(C)no3)ccc2OC)CC1	CHRM1 antagonist 93.4
C=CC[C@@H](CC(=O)N(CCO)Cc1ccccc1)C(=O)NC[C@H](OC(=O)[C@@H](CC=C)Cc1ccc(F)cc1)c1ccccc1	Myeloid diff MLP inconclusive, CHRM1 antagonist 33.5
Cn1c(-c2ccc(CN3CCCCC3)o2)nc2ccccc21	SKN-1 block 36
O=C(COc1ccccc1Cl)NCCCNC(=O)c1ccncc1	none
O=C(Nc1nnc(-c2ccco2)o1)c1ccc([N+](=O)[O-])s1	Myeloid diff MLP active
CCC(=O)N1CCC(NC(=O)Nc2ccc(OC(F)(F)F)cc2)CC1	none
O=C(c1cccc(Cl)c1)N1CCC2(CC1)NCCc1[nH]cnc12	none
Cc1cccc(Cc2c(C)nc3c(C(=O)NCc4ccco4)cnn3c2C)c1	Myeloid diff MLP active
Cc1cc(S(=O)(=O)N2CCCC2)ccc1OCC(=O)Nc1ccccc1	none
O=C(NCc1ccccc1Cl)C1CCN(S(=O)(=O)c2ccc(F)cc2)CC1	none (no result: Myeloid diff MLP)
